# Data taken from PubChem BioAssay (EPA / NIEHS).
# Results filed as inconclusive are left out. Activity calls are given as the source filed them. The calls were made as follows, unless noted: active = hit-call score of the fitted dose curve at least 0.9, where 1 is the maximum; inactive = score below 0.9.
# Key:
# [1] = target: Myc proto-oncogene protein (Homo sapiens) (UniProt P01106); assay: ATG_Myc_CIS: Attagene CIS-FACTORIAL HepG2 Assay for human Myelocytomatosis (Myc) Proto-Oncogene Transcription Factor (AID 2282990); settings: HepG2, Attagene cis-reporter transcription factor activity; actives raise or lower the signal
# Chain of Myc proto-oncogene protein (Homo sapiens) (P01106 whole entry, looked up): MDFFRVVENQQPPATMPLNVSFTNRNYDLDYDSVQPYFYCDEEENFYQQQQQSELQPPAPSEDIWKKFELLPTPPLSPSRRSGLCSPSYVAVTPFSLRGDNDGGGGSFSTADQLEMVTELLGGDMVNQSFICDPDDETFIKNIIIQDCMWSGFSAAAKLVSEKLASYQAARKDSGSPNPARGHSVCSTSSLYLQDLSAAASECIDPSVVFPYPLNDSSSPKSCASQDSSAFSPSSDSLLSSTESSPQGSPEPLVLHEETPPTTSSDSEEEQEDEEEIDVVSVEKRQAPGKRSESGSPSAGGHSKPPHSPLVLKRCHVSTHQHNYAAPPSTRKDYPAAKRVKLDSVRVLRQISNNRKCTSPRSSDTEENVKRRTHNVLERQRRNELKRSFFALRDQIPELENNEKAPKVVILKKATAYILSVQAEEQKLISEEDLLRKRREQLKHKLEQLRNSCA
# Method in brief: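 Transiently transfected HepG2 cells bearing cis-promoter reporter units for endogenous transcription factors; 24 h exposure. Reporter mRNA measured by RT-PCR, 6-FAM primer extension, HpaI cut and capillary electrophoresis; bidirectional fit relative to DMSO.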
# [2] = ATG_NF_kB_CIS: Attagene CIS-FACTORIAL HepG2 Assay for human Nuclear Factor Kappa B (NF-kB) (AID 2282991); settings: HepG2 Attagene cis-factorial NF-kB reporter mRNA; actives raise or lower the signal
# Method in brief: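 HepG2, transient multi-reporter transfection, cis promoter elements (endogenous TFs). 24 h exposure. Total RNA → RT → PCR → 6-FAM label → HpaI → CE. Gain/loss vs DMSO.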
# [3] = ATG_NRF2_ARE_CIS: Attagene CIS-FACTORIAL HepG2 Assay for human Nuclear Factor Erythroid 2 Related Factor 2 (NFR2) response to Antioxidant Response Elements (ARE) (AID 2282992); settings: HepG2 Attagene ARE/NRF2 reporter, transcription factor activity; actives raise or lower the signal;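 as to AC50: reporter mRNA level measured by RT-PCR and capillary electrophoresis fluorescence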
# Method in brief: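 Readout: reporter mRNA quantified by RT-PCR plus FAM-labelled primer extension, HpaI digestion and capillary electrophoresis, 24 h after dosing transfected HepG2 cells. Gain or loss of signal is fitted bidirectionally against DMSO baseline.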
# [4] = ATG_Oct_MLP_CIS: Attagene CIS-FACTORIAL HepG2 Assay for human Octamer-Binding Transcription Factor (Oct) (AID 2282993); settings: HepG2 Attagene cis-factorial Oct reporter, mRNA; actives raise or lower the signal
# Method in brief: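 Using HepG2 cells bearing transfected cis-reporter constructs, mRNA induction was read after 24 h by fluorescent RT-PCR and capillary electrophoresis, with DMSO defining baseline for gain- or loss-of-signal fits.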
# [5] = target: Cellular tumor antigen p53 (Homo sapiens) (UniProt P04637); assay: ATG_p53_CIS: Attagene CIS-FACTORIAL HepG2 Assay for human p53 Transcription Factor (AID 2282994); settings: HepG2 p53 cis-element reporter, Attagene mRNA; actives raise or lower the signal
# Chain of Cellular tumor antigen p53 (Homo sapiens) (P04637 whole entry, looked up): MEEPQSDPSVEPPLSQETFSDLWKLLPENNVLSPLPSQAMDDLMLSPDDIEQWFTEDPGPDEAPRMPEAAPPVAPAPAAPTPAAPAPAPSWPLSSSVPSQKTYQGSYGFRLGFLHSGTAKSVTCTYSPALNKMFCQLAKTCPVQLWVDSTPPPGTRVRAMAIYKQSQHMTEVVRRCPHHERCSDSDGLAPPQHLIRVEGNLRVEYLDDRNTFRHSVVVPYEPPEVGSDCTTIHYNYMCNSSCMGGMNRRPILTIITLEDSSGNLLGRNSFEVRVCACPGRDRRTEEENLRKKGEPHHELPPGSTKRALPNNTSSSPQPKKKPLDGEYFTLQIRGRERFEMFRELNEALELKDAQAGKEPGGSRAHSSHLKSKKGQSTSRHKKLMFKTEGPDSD
# Method in brief: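 Read-out: reporter mRNA by RT-PCR plus capillary electrophoresis with fluorescence detection. Human HepG2 liver cells carried transfected multi-reporter cis-element constructs, dosed 24 h. Gain or loss of signal fitted bidirectionally against DMSO control.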
# [6] = BSK_3C_TissueFactor: BioMAP Diversity Plus: 3C Assay for Tissue Factor Biomarker Activity (AID 2282997); settings: BioMAP 3C HUVEC, tissue factor biomarker readout; actives raise or lower the signal
# Method in brief: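 After a 24 h chemical exposure of primary human umbilical vein endothelial cells, Tissue Factor levels were quantified by ELISA.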
# [7] = BSK_3C_uPAR: BioMAP Diversity Plus: 3C Assay for Urokinase-type plasminogen activator receptor (uPAR) Biomarker Activity (AID 2282998); settings: BioMAP 3C HUVEC, uPAR biomarker ELISA; actives raise or lower the signal
# Method in brief: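 In this endothelial cell-based assay, human umbilical vein primary cells were treated with chemicals and harvested at 24 h. uPAR was quantified using ELISA, with gains or losses fitted relative to DMSO controls.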
# [8] = BSK_3C_VCAM1: BioMAP Diversity Plus: 3C Assay for Vascular cell adhesion molecule 1 (VCAM1) Biomarker Activity (AID 2282999); settings: BioMAP 3C HUVEC, VCAM1 ELISA, cytokine-stimulated; actives raise or lower the signal
# Method in brief: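 HUVEC primary cells, 24 h compound exposure; VCAM-1 by ELISA; gain/loss of signal fitted bidirectionally vs DMSO baseline.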
# [9] = BSK_4H_Eotaxin3: BioMAP Diversity Plus: 4H Assay for Eotaxin 3 Biomarker Activity (AID 2283000); settings: primary human endothelial cells (HUVEC); actives raise or lower the signal;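 as to outcome: CCL26 protein level quantified by ELISA in parallel with SRB cytotoxicity check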
# Method in brief: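 Chemicals were added to human umbilical vein endothelium cultures, and Eotaxin-3 was quantified by ELISA at 24 h. Values were derived by bidirectional fitting with DMSO serving as negative control and activity baseline.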
# [10] = target: human Peroxisome Proliferator-activated Receptor delta (PPARd), PPARD (gene 5467) (UniProt Q03181); assay: ATG_PPARd_TRANS: Attagene TRANS-FACTORIAL HepG2 Assay for human Peroxisome Proliferator-activated Receptor delta (PPARd) (AID 2283002; active = hit-call score of the fitted dose curve at least 0.9, where 1 is the maximum)
# Chain of human Peroxisome Proliferator-activated Receptor delta (PPARd), PPARD (gene 5467) (Q03181 whole entry, looked up, the tested form may be a part): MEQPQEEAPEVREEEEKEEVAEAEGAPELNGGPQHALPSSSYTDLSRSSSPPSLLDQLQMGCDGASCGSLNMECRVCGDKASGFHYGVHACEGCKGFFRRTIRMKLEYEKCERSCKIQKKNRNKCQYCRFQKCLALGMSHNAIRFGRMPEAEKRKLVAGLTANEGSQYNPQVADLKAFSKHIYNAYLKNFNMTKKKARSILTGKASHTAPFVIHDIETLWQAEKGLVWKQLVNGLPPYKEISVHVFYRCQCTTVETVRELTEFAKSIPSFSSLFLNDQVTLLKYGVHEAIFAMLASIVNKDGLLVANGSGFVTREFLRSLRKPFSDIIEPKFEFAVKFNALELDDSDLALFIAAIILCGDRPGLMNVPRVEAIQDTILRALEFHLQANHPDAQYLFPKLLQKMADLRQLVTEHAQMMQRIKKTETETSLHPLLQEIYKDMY
# Method in brief: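 HepG2 cells transiently transfected with GAL4-UAS multiplexed reporter units driven by exogenous chimeric NR-GAL4 proteins; 24 h compound exposure. Reporter mRNA measured by RT-PCR, 6-FAM primer extension, HpaI digestion and capillary electrophoresis; gain of signal fitted relative to DMSO.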
# [11] = read-out: Intercellular Adhesion Molecule 1 (ICAM1), ICAM1 (gene 3383); assay: BSK_3C_ICAM1: BioMAP Diversity Plus: 3C Assay for Intercellular Adhesion Molecule 1 (ICAM1) Biomarker Activity (AID 2283003); settings: primary human endothelial cells (HUVEC); actives raise or lower the signal
# Method in brief: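 Using DMSO as baseline, bidirectional curve fitting was applied to ICAM-1 ELISA signals from HUVEC in the 3C system, measured 24 h after compound addition.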
# [12] = target: Retinoic acid receptor alpha (Homo sapiens) (UniProt P10276); assay: ATG_RARa_TRANS: Attagene TRANS-FACTORIAL HepG2 Assay for human Retinoic Acid Receptor alpha (RARa) (AID 2283005; active = hit-call score of the fitted dose curve at least 0.9, where 1 is the maximum)
# Chain of Retinoic acid receptor alpha (Homo sapiens) (P10276 whole entry, looked up, the tested form may be a part): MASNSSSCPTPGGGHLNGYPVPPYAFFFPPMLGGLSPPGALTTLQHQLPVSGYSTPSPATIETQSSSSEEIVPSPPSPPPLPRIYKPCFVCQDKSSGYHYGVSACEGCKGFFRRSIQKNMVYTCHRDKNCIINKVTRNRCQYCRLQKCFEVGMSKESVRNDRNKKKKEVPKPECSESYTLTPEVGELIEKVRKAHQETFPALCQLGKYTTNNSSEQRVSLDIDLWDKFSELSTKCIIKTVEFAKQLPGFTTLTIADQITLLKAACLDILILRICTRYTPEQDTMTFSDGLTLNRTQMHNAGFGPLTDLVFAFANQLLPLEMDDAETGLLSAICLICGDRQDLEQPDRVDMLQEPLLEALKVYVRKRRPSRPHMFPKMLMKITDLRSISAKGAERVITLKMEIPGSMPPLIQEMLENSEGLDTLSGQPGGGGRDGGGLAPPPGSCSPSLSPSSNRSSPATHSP
# Method in brief: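 HepG2 transiently transfected with multiplex GAL4-UAS reporter units including a human RARa–GAL4 chimera; 24 h compound exposure. Reporter mRNA quantified by RT-PCR, 6-FAM labeling and capillary electrophoresis; gain of signal versus DMSO.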
# [13] = BSK_3C_Proliferation: Cell Proliferation Assessment in the BioMAP Diversity Plus: 3C Assay (AID 2283006); settings: primary human endothelial cells (HUVEC);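 as to AC50: potency may reflect either rise or fall in cell number versus DMSO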
# Method in brief: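 Measured here: sulforhodamine B (0.1%) staining of TCA-fixed sub-confluent umbilical vein endothelial cultures 48 h post-dosing, absorbance 560 nm. DMSO served as negative control and baseline; both signal gain and loss were modelled.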
# [14] = target: Peroxisome proliferator-activated receptor gamma (Homo sapiens) (UniProt P37231); assay: ATG_PPARg_TRANS: Attagene TRANS-FACTORIAL HepG2 Assay for human Peroxisome Proliferator-activated Receptor-gamma (PPARg) (AID 2283007; active = hit-call score of the fitted dose curve at least 0.9, where 1 is the maximum)
# Chain of Peroxisome proliferator-activated receptor gamma (Homo sapiens) (P37231 whole entry, looked up): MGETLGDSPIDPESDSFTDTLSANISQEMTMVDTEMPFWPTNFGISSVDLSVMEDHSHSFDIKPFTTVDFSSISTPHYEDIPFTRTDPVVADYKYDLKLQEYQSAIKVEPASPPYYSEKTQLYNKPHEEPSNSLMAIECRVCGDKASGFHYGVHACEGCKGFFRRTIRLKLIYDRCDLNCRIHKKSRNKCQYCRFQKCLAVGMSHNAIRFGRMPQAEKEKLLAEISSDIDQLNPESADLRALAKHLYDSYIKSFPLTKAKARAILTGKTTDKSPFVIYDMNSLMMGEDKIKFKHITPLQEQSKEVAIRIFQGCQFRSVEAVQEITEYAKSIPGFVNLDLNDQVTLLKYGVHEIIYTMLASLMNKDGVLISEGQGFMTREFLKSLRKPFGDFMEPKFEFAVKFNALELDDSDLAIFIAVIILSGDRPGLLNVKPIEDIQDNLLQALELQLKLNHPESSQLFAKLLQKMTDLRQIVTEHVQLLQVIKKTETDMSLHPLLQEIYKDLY
# Method in brief: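 Multiplexed reporter transcription units in HepG2, 24 h dosing, reporter transcripts quantified by fluorescent RT-PCR and capillary electrophoresis. Increase over DMSO scored.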
# [15] = target: Nuclear receptor subfamily 1 group I member 2 (Homo sapiens) (UniProt O75469); assay: ATG_PXR_TRANS: Attagene TRANS-FACTORIAL HepG2 Assay for human Pregnane X Receptor (PXR) (AID 2283008; active = hit-call score of the fitted dose curve at least 0.9, where 1 is the maximum)
# Chain of Nuclear receptor subfamily 1 group I member 2 (Homo sapiens) (O75469 whole entry, looked up, the tested form may be a part): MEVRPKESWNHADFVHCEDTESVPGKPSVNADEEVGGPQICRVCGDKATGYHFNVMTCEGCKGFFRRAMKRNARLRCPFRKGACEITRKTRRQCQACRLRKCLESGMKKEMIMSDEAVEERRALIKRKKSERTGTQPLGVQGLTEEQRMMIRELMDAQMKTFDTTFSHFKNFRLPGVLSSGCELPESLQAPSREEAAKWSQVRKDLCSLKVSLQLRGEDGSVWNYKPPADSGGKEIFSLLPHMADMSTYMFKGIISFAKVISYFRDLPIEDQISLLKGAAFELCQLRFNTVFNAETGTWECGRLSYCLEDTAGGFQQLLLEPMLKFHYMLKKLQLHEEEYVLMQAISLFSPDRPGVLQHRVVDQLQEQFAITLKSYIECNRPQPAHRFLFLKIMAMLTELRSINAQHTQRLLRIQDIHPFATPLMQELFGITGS
# Method in brief: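 Trans-factorial format: exogenous NR-Gal4 fusion activity, not endogenous factor, in transfected human HepG2 liver cells. After 24 h dosing, RNA isolated, reverse-transcribed, amplified and resolved by capillary electrophoresis; induction scored versus DMSO.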
# [16] = target: human Peroxisome Proliferator-activated Receptor alpha (PPARa), PPARA (gene 5465) (UniProt Q07869); assay: ATG_PPARa_TRANS: Attagene TRANS-FACTORIAL HepG2 Assay for human Peroxisome Proliferator-activated Receptor alpha (PPARa) (AID 2283001; active = hit-call score of the fitted dose curve at least 0.9, where 1 is the maximum;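 as to AC50: potency for gain of reporter signal over DMSO so agonist or activator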)
# Chain of human Peroxisome Proliferator-activated Receptor alpha (PPARa), PPARA (gene 5465) (Q07869 whole entry, looked up, the tested form may be a part): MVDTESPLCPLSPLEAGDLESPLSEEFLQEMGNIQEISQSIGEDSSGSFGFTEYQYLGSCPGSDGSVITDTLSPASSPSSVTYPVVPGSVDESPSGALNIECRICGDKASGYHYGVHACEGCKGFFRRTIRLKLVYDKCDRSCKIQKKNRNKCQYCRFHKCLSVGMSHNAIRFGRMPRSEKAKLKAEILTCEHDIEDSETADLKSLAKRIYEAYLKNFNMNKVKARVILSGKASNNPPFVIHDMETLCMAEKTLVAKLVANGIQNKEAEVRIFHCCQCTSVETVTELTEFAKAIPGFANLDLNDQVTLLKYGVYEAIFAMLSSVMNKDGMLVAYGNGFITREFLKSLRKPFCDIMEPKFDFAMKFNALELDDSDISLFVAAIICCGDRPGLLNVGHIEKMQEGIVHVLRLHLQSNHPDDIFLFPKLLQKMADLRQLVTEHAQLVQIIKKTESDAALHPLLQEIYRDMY
# Method in brief: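 Transient HepG2 transfection, GAL4-UAS reporters, NR-Gal4 chimeras; 24 h compound exposure. Readout: reporter transcripts by RT-PCR, 6-FAM primer extension, HpaI digest, capillary electrophoresis. Positive direction vs DMSO baseline.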
# [17] = target: human Retinoic Acid Receptor beta (RARb), RARB (gene 5915) (UniProt P10826); assay: ATG_RARb_TRANS: Attagene TRANS-FACTORIAL HepG2 Assay for human Retinoic Acid Receptor beta (AID 2283004; active = hit-call score of the fitted dose curve at least 0.9, where 1 is the maximum)
# Chain of human Retinoic Acid Receptor beta (RARb), RARB (gene 5915) (P10826 whole entry, looked up): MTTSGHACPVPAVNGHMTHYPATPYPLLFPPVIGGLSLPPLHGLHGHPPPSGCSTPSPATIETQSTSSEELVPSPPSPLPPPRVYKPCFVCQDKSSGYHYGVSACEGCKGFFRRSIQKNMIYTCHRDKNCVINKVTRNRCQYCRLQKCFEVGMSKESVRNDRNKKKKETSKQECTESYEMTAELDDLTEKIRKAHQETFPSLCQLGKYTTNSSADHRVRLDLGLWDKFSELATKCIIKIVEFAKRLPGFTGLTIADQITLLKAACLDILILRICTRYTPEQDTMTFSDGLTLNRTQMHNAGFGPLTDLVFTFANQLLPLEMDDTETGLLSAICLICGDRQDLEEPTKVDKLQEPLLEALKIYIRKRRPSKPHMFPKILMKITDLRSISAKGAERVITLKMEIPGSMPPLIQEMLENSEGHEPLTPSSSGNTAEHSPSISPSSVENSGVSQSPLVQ
# Method in brief: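 Transient transfection of HepG2 with multiple reporter units → chemical dosing, 24 h → total RNA isolation → RT with oligo(dT) → reporter-specific PCR, 6-FAM primer extension, HpaI digest → capillary electrophoresis. Positive direction vs DMSO control.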
# [18] = target: human Retinoic Acid Receptor gamma (RARg), RARG (gene 5916) (UniProt P13631); assay: ATG_RARg_TRANS: Attagene TRANS-FACTORIAL HepG2 Assay for human Retinoic Acid Receptor gamma (RARg) (AID 2283009; active = hit-call score of the fitted dose curve at least 0.9, where 1 is the maximum)
# Chain of human Retinoic Acid Receptor gamma (RARg), RARG (gene 5916) (P13631 whole entry, looked up, the tested form may be a part): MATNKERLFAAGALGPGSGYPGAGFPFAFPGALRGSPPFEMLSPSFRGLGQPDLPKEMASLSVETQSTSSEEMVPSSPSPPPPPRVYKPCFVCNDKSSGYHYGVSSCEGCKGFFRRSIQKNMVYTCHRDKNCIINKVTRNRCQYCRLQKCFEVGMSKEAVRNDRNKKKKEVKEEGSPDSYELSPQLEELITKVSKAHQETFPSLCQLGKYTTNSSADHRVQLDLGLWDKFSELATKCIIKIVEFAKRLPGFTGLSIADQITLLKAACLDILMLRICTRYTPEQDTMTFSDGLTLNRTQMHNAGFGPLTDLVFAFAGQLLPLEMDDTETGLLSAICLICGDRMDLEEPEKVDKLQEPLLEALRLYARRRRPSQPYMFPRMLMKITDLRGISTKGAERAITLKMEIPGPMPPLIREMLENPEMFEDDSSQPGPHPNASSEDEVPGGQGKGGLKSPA
# Method in brief: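 Gain-of-signal relative to DMSO is reported from fluorescent capillary electrophoresis of RT-PCR reporter products. These came from HepG2 cells expressing transfected RARg-GAL4 chimeras with UAS reporters, harvested 24 h after dosing.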
# [19] = target: human RAR-related Orphan Receptor gamma (RORg), RORC (gene 6097) (UniProt P51449); assay: ATG_RORg_TRANS: Attagene TRANS-FACTORIAL HepG2 Assay for human RAR-related Orphan Receptor gamma (RORg) (AID 2283011; active = hit-call score of the fitted dose curve at least 0.9, where 1 is the maximum)
# Chain of human RAR-related Orphan Receptor gamma (RORg), RORC (gene 6097) (P51449 whole entry, looked up, the tested form may be a part): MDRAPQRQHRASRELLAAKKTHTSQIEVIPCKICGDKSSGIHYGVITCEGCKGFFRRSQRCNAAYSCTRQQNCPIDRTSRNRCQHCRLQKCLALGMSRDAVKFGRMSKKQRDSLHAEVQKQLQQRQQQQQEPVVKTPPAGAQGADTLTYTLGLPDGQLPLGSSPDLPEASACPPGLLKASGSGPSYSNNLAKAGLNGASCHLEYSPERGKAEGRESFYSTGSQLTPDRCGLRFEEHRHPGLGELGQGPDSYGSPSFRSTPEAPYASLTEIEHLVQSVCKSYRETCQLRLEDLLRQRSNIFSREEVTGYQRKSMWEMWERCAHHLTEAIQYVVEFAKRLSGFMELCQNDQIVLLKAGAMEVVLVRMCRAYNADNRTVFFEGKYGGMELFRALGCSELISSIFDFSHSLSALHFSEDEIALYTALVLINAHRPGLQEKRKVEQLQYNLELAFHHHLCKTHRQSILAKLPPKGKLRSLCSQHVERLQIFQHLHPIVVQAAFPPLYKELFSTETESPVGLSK
# Method in brief: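 First, HepG2 liver cells were transfected with GAL4-UAS-driven reporter constructs and the RORg-Gal4 fusion. Next, they were treated with chemical for 24 h. Finally, reporter mRNA was quantified by RT-PCR and capillary electrophoresis, with upward activity fitted against DMSO.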
# [20] = target: human RAR-related Orphan Receptor beta (RORb), RORB (gene 6096) (UniProt Q92753); assay: ATG_RORb_TRANS: Attagene TRANS-FACTORIAL HepG2 Assay for human RAR-related Orphan Receptor beta (RORb) (AID 2283010; active = hit-call score of the fitted dose curve at least 0.9, where 1 is the maximum)
# Method in brief: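 Multiplexed transcription-factor reporter assay: HepG2 cells transiently carrying NR-Gal4/GAL4-UAS constructs, 24 h treatment, mRNA quantified by RT-PCR plus capillary electrophoresis fluorescence; activity scored as induction over DMSO.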
smiles,measurement,setting,value
O=C(OCCCCCOC(=O)c1ccccc1)c1ccccc1,outcome,[1],inactive
same,outcome,[2],inactive
same,outcome,[3],inactive
same,outcome,[4],inactive
same,outcome,[5],inactive
same,outcome,[6],inactive
same,outcome,[7],inactive
same,outcome,[8],inactive
same,outcome,[9],inactive
same,outcome,[10],inactive
same,outcome,[11],inactive
same,outcome,[12],inactive
same,AC50,[13],29.7 µM (active)
same,outcome,[14],inactive
same,outcome,[15],inactive
Cc1nc(-c2ccc3c(c2)CCN(CCC2CCC(NC(=O)/C=C/c4ccc(F)cc4)CC2)CC3)no1 (configuration not stated),outcome,[1],inactive
same,outcome,[2],inactive
same,outcome,[3],inactive
same,outcome,[4],inactive
same,outcome,[5],inactive
same,outcome,[7],inactive
same,AC50,[8],12.8 µM (active)
same,AC50,[9],12.9 µM (active)
same,outcome,[16],inactive
same,outcome,[11],inactive
same,AC50,[13],4.71 µM (active)
same,outcome,[14],inactive
Cc1ccc(C(C)C)c(O)c1,outcome,[1],inactive
same,outcome,[2],inactive
same,AC50,[3],100 µM (active)
same,outcome,[4],inactive
same,outcome,[5],inactive
same,outcome,[7],inactive
same,outcome,[8],inactive
same,outcome,[9],inactive
same,outcome,[16],inactive
same,outcome,[11],inactive
same,outcome,[17],inactive
same,outcome,[13],inactive
same,outcome,[14],inactive
same,outcome,[15],inactive
same,outcome,[18],inactive
same,outcome,[19],inactive
C1CCC(SSC2CCCCC2)CC1,outcome,[1],inactive
same,outcome,[2],inactive
same,AC50,[3],75.5 µM (active)
same,outcome,[4],inactive
same,outcome,[5],inactive
same,outcome,[7],inactive
same,AC50,[8],26.5 µM (active)
same,AC50,[9],32.7 µM (active)
same,outcome,[16],inactive
same,outcome,[10],inactive
same,outcome,[11],inactive
same,AC50,[13],28.5 µM (active)
same,outcome,[14],inactive
same,outcome,[15],inactive
same,outcome,[18],inactive
CC1(C)NC(=O)NC1=O,outcome,[1],inactive
same,outcome,[2],inactive
same,outcome,[3],inactive
same,outcome,[4],inactive
same,outcome,[5],inactive
same,outcome,[6],inactive
same,outcome,[7],inactive
same,outcome,[8],inactive
same,outcome,[9],inactive
same,outcome,[10],inactive
same,outcome,[11],inactive
same,outcome,[12],inactive
same,outcome,[13],inactive
same,outcome,[15],inactive
same,outcome,[20],inactive
Cc1oc(-c2ccccc2)nc1CCOc1cccc2c1ccn2CCC(=O)O,outcome,[1],inactive
same,outcome,[2],inactive
same,AC50,[3],31.4 µM (active)
same,outcome,[4],inactive
same,outcome,[5],inactive
same,outcome,[6],inactive
same,outcome,[7],inactive
same,outcome,[8],inactive
same,outcome,[9],inactive
same,AC50,[16],3.95 µM (active)
same,AC50,[10],4.28 µM (active)
same,outcome,[11],inactive
same,outcome,[17],inactive
same,outcome,[12],inactive
same,outcome,[13],inactive
same,AC50,[14],0.0142 µM (active)
same,AC50,[15],10.9 µM (active)
same,outcome,[18],inactive
same,outcome,[19],inactive
CCCCCCOCCO,outcome,[1],inactive
same,outcome,[2],inactive
same,outcome,[3],inactive
same,outcome,[4],inactive
same,outcome,[5],inactive
same,outcome,[6],inactive
same,outcome,[7],inactive
same,outcome,[8],inactive
same,outcome,[9],inactive
same,outcome,[16],inactive
same,outcome,[10],inactive
same,outcome,[11],inactive
same,outcome,[13],inactive
same,outcome,[14],inactive
same,outcome,[15],inactive
